Drawing on PubChem BioAssay (NCI), this text covers growth for eight molecules.

Structures are written as SMILES. This is part of a sample that, as a whole, favours compounds with a hit. Of some 83,000 tested, about 20% had one in any assay.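 Step 1: grow cells in 96-well plates. Step 2: add test compound at a single concentration. Step 3: incubate 48 h. Step 4: record percent growth.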 A number with no mark means an inactive call. The source made the active and inactive calls. Rule for the calls: active = growth percent below 10; inactive = the rest.

Test systems include DU-145 prostate; K-562 leukemia; MALME-3M melanoma; MDA-MB-231 breast; RXF 393 renal; SF-268 CNS; SF-295 CNS; SF-539 CNS; UACC-257 melanoma; M14 melanoma; HCT-15 colon; HT29 colon; SNB-75 CNS; SNB-19 CNS; U251 CNS; PC-3 prostate; SK-MEL-5 melanoma; UACC-62 melanoma; LOX IMVI melanoma; SK-MEL-28 melanoma.
Common to all, as to assay: NCI-60 one-dose screen, 48 h (100 = growth as untreated, 0 = no growth, -100 = all killed)
What all share (details): 10 µM unless noted

Consider `COC(=O)c1n[nH]c2ccc3nc(-c4cn[nH]c4C(F)(F)F)c4c(c3c12)CCCC4`, for which the growth in the assay with DU-145 prostate is 49.1%; in the assay with K-562 leukemia, 72.9%; with MALME-3M melanoma, 28.9%; in the assay with MDA-MB-231 breast, 38.6%; in the assay with RXF 393 renal, 37.9%; with SF-268 CNS, 54.8%. The growth in the assay with SF-295 CNS is 48.7%; in the assay with SF-539 CNS, 27.4%; with UACC-257 melanoma, 28.9%; in the assay on M14 melanoma it was 11%; in the assay on HCT-15 colon, 39%; in the assay on HT29 colon, 25.7%. Further, the growth in the assay with SNB-75 CNS was 28.8%; with SNB-19 CNS it was 68.7%; in the assay with U251 CNS it was 41.7%; with PC-3 prostate, 64.4%; with SK-MEL-5 melanoma it was 40.4%; in the assay with UACC-62 melanoma it was 21.6%. Besides, the growth with LOX IMVI melanoma is 21.7%; with SK-MEL-28 melanoma, 25.5%.
For `COc1cnc2c(c1)C(=O)c1c-2n(CCCNCCO)c(=O)c2ccncc12`, the growth is 3.45% (active) in the assay on DU-145 prostate; 5.84% (active) in the assay on K-562 leukemia; -30.4% (active) in the assay with MALME-3M melanoma; 6.98% (active) in the assay on MDA-MB-231 breast; -11.1% (active) in the assay with RXF 393 renal; 14.8% in the assay with SF-268 CNS. Besides, the growth in the assay on SF-295 CNS was 6.34% (active); in the assay with SF-539 CNS, -15.2% (active); in the assay on UACC-257 melanoma, -19.3% (active); in the assay with M14 melanoma, -1.26% (active); in the assay on HCT-15 colon, 23.1%; with HT29 colon it was 3.25% (active). The growth is 12.1% with SNB-75 CNS; 7.52% (active) with SNB-19 CNS; 0.604% (active) in the assay on U251 CNS; 6.97% (active) with PC-3 prostate; -78.4% (active) in the assay with SK-MEL-5 melanoma; -49.1% (active) with UACC-62 melanoma. Further, the growth is -40.5% (active) in the assay with LOX IMVI melanoma and -13.1% (active) with SK-MEL-28 melanoma.
Regarding `CCCC(O)Cn1ncc(C(=O)OCC)c1NC(=O)NCc1ccccc1F` (stereo not given), the growth was 99.7% with DU-145 prostate; 66.7% in the assay on K-562 leukemia; 98.9% with MALME-3M melanoma; 91.3% in the assay on MDA-MB-231 breast; 101% in the assay on RXF 393 renal; 96.3% in the assay with SF-268 CNS. Moreover, the growth with SF-295 CNS was 89.9%; in the assay with SF-539 CNS it was 107%; in the assay with UACC-257 melanoma it was 72.4%; with M14 melanoma it was 93.1%; in the assay on HCT-15 colon, 105%; in the assay on HT29 colon, 81.1%. Also, the growth in the assay on SNB-75 CNS is 98.9%; with SNB-19 CNS, 102%; with U251 CNS, 93.8%; in the assay on PC-3 prostate it was 93.4%; in the assay with SK-MEL-5 melanoma, 93.2%; in the assay on UACC-62 melanoma, 86.3%. For the same molecule, the growth with LOX IMVI melanoma is 93.9%; in the assay with SK-MEL-28 melanoma, 110%.
Consider `Cc1c(-n2nnc(-c3nc4ccccc4s3)c2N)c(=O)n(-c2ccccc2)n1C`, for which the growth with DU-145 prostate was 115%; in the assay on K-562 leukemia it was 102%; in the assay with MALME-3M melanoma, 97.6%; in the assay with MDA-MB-231 breast, 113%; with RXF 393 renal, 121%; in the assay on SF-268 CNS, 99.8%. Besides, the growth was 103% in the assay with SF-295 CNS; 92.2% in the assay on SF-539 CNS; 102% with UACC-257 melanoma; 110% in the assay on M14 melanoma; 98.3% with HCT-15 colon; 100% in the assay with HT29 colon. For the same molecule, the growth in the assay with SNB-75 CNS was 83.1%; in the assay on SNB-19 CNS, 99.9%; in the assay on U251 CNS, 101%; with PC-3 prostate it was 98.2%; with SK-MEL-5 melanoma, 99.6%; in the assay on UACC-62 melanoma, 93.3%. For the same molecule, the figures for the growth with LOX IMVI melanoma and in the assay with SK-MEL-28 melanoma were 93.1% and 111%, respectively.
For `CNC(=O)c1cc(Oc2ccc3nc(NC(C)=O)sc3c2)ccn1`, the growth in the assay on DU-145 prostate was 101%; in the assay on K-562 leukemia, 81.8%; in the assay on MALME-3M melanoma it was 92.7%; with MDA-MB-231 breast, 98.7%; in the assay on RXF 393 renal, 115%; in the assay on SF-268 CNS it was 97.4%. In addition, the growth is 95.2% in the assay on SF-295 CNS; 94.3% in the assay with SF-539 CNS; 102% in the assay on UACC-257 melanoma; 101% in the assay on M14 melanoma; 106% in the assay with HCT-15 colon; 110% in the assay with HT29 colon. Besides, the growth is 84.4% in the assay with SNB-75 CNS; 106% in the assay on SNB-19 CNS; 98.4% with U251 CNS; 96.3% in the assay on PC-3 prostate; 101% with SK-MEL-5 melanoma; 98.8% in the assay with UACC-62 melanoma. Also, the growth in the assay with LOX IMVI melanoma is 93.2%; in the assay with SK-MEL-28 melanoma, 105%.
`CC(=O)c1cc(O)c2ccccc2c1O`: the growth was 126% in the assay on DU-145 prostate; 58% in the assay on K-562 leukemia; 95.9% in the assay on MALME-3M melanoma; 87.2% in the assay with MDA-MB-231 breast; 111% in the assay with RXF 393 renal; 124% with SF-268 CNS. Also, the growth in the assay on SF-295 CNS is 108%; in the assay on SF-539 CNS, 97.5%; in the assay on UACC-257 melanoma, 96.5%; with M14 melanoma, 105%; in the assay with HCT-15 colon, 98.9%; in the assay with HT29 colon it was 111%. The growth in the assay on SNB-75 CNS is 70.7%; in the assay with SNB-19 CNS it was 100%; in the assay with U251 CNS it was 98.2%; in the assay on PC-3 prostate, 85.7%; with SK-MEL-5 melanoma, 86.4%; with UACC-62 melanoma, 101%. Moreover, the growth with LOX IMVI melanoma was 78.5%; with SK-MEL-28 melanoma, 137%.
For `N#Cc1cccc(-c2c(-c3ccc4ccccc4c3)oc3ccccc3c2=O)c1`, the growth in the assay on DU-145 prostate is 77.1%; with K-562 leukemia, 11.5%; with MALME-3M melanoma it was 48.7%; with MDA-MB-231 breast, 55.7%; in the assay with RXF 393 renal it was 81.7%; in the assay on SF-268 CNS, 65.8%. Also, the growth with SF-295 CNS was 34.2%; in the assay on SF-539 CNS, 43.4%; in the assay on UACC-257 melanoma, 58.2%; in the assay with M14 melanoma, 6.18% (active); in the assay with HCT-15 colon it was 33.9%; with HT29 colon, 10.9%. For the same molecule, the growth with SNB-75 CNS is 51.1%; in the assay on SNB-19 CNS, 53.7%; with U251 CNS it was 45.6%; with PC-3 prostate, 34.1%; in the assay with SK-MEL-5 melanoma, 31%; in the assay on UACC-62 melanoma, 33.9%. The growth in the assay with LOX IMVI melanoma is 50.7%; in the assay with SK-MEL-28 melanoma, 58%.
In the case of `N#Cc1c(N)nnn1Cc1cc(=O)oc2c1ccc1ccccc12`, the growth is 105% in the assay with DU-145 prostate; 93.6% in the assay on K-562 leukemia; 103% in the assay on MALME-3M melanoma; 86.7% in the assay on MDA-MB-231 breast; 104% in the assay on RXF 393 renal; 98% in the assay with SF-268 CNS. The growth is 109% with SF-295 CNS; 113% in the assay with SF-539 CNS; 97.7% in the assay on UACC-257 melanoma; 101% in the assay on M14 melanoma; 102% in the assay on HCT-15 colon; 101% in the assay with HT29 colon. Also, the growth is 88.7% in the assay on SNB-75 CNS; 91.7% with SNB-19 CNS; 97.5% in the assay with U251 CNS; 93.4% with PC-3 prostate; 97.6% in the assay on SK-MEL-5 melanoma; 92.5% in the assay on UACC-62 melanoma. For the same molecule, the figures for the growth with LOX IMVI melanoma and with SK-MEL-28 melanoma were 59.3% and 113%, respectively.
